Data: the supplement of paper PMC10849652
Targets with a hit are over-represented here; the source holds about 7,900 in all. About 0.6% of all pairs of compound and target were hits.

Assays:
Experiment in all cases: log2 fold change, soluble protein after heating vs DMSO (PISA); higher = thermal stabilisation; K562 cells, 10 uM, 30 min; active = over 0.2 and 3.5 SD of the protein, either way, in both replicates (recomputed)
[1] = target: ZEB2 (UniProt O60315)
Summary of the method: (§1)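 K562 cells at 2×10^6 cells/mL were given 10 μM compound for 30 min. Aliquots then went through 3 min of heating across 48°C-58°C, were pooled, and were extracted in PBS with 0.5% NP-40 at 4°C, and the supernatant after 21,000xg for 90 min was quantified by TMTpro 16plex LC-MS/MS with channel sums equalised. Thermal stability relative to control samples, from duplicates, is given as log2 fold change.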

[2] = target: ZER1 (UniProt Q7Z7L7)
ZER1, sequence (Q7Z7L7 whole entry, looked up): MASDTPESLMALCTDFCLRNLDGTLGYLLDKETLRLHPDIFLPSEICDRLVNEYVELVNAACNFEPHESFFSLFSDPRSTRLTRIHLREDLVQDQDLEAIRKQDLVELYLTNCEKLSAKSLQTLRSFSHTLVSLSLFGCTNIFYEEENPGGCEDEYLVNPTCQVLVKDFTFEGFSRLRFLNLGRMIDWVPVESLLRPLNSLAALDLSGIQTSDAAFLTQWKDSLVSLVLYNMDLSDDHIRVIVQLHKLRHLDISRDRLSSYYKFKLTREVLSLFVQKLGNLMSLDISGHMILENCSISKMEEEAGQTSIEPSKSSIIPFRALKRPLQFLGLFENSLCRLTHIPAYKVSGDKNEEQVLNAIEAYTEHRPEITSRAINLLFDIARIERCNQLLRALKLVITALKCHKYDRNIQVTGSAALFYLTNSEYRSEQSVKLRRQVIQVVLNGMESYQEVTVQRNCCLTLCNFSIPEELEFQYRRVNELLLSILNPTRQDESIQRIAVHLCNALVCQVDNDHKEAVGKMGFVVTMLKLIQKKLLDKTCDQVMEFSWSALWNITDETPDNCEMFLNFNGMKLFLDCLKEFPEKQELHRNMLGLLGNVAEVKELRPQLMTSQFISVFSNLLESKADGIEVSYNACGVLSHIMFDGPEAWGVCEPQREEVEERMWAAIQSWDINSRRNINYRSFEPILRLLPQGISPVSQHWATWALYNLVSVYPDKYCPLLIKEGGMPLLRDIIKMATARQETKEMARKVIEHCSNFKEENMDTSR
Summary of the method: as §1

[3] = target: ZFAND5 (UniProt O76080)
Summary of the method: as §1

[4] = target: ZFAND6 (UniProt Q6FIF0)
Summary of the method: as §1

[5] = target: ZFP91 (UniProt Q96JP5)
ZFP91, sequence (Q96JP5 whole entry, looked up): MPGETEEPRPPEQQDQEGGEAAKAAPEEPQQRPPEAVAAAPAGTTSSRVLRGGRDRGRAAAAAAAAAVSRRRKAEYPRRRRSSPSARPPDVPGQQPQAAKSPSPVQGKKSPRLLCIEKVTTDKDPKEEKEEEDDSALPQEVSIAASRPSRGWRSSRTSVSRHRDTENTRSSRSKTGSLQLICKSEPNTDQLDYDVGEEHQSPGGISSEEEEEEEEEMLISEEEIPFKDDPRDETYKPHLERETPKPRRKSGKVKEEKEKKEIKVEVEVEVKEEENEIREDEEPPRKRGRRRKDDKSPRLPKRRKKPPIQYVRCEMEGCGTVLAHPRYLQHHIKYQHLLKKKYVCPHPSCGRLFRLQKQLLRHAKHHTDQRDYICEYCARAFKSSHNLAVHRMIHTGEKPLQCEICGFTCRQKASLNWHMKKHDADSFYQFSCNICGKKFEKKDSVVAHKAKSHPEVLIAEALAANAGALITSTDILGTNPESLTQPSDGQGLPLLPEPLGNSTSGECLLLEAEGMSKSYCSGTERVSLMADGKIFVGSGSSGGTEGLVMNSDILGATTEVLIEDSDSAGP
Summary of the method: as §1

[6] = target: ZFPL1 (UniProt O95159)
ZFPL1, sequence (O95159 whole entry, looked up): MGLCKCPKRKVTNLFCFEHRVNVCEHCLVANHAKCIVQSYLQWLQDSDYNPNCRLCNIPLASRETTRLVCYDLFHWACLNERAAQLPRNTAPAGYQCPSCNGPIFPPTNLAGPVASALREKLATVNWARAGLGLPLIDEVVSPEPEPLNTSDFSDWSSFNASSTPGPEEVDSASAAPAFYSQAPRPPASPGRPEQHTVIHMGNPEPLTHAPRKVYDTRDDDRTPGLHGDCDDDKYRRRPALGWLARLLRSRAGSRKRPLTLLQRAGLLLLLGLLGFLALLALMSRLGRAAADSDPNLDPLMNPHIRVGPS
Summary of the method: as §1

[7] = target: ZMAT2 (UniProt Q96NC0)
Summary of the method: as §1

[8] = target: ZMYM1 (UniProt Q5SVZ6)
Summary of the method: as §1

[9] = target: ZMYM3 (UniProt Q14202)
Summary of the method: as §1

[10] = target: ZNF143 (UniProt P52747)
ZNF143, sequence (P52747 whole entry, looked up): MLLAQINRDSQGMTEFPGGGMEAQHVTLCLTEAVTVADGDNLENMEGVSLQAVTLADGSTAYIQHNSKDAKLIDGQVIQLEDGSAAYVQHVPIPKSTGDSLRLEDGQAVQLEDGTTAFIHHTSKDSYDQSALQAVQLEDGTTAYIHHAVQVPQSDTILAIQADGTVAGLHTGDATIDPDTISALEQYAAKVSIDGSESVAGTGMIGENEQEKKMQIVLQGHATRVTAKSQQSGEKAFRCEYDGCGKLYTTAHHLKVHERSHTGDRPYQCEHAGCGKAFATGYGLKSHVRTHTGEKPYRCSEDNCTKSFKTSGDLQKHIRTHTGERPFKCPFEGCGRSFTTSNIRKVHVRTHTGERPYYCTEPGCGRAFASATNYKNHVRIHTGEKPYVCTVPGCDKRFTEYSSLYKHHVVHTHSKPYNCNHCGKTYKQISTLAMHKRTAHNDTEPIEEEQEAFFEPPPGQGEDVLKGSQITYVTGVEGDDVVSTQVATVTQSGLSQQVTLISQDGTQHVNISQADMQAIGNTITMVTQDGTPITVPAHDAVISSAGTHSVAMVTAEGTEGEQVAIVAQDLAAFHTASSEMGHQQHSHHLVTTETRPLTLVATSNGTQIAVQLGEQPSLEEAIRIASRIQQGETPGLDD
Summary of the method: as §1

[11] = target: ZNF217 (UniProt O75362)
ZNF217, sequence (O75362 whole entry, looked up): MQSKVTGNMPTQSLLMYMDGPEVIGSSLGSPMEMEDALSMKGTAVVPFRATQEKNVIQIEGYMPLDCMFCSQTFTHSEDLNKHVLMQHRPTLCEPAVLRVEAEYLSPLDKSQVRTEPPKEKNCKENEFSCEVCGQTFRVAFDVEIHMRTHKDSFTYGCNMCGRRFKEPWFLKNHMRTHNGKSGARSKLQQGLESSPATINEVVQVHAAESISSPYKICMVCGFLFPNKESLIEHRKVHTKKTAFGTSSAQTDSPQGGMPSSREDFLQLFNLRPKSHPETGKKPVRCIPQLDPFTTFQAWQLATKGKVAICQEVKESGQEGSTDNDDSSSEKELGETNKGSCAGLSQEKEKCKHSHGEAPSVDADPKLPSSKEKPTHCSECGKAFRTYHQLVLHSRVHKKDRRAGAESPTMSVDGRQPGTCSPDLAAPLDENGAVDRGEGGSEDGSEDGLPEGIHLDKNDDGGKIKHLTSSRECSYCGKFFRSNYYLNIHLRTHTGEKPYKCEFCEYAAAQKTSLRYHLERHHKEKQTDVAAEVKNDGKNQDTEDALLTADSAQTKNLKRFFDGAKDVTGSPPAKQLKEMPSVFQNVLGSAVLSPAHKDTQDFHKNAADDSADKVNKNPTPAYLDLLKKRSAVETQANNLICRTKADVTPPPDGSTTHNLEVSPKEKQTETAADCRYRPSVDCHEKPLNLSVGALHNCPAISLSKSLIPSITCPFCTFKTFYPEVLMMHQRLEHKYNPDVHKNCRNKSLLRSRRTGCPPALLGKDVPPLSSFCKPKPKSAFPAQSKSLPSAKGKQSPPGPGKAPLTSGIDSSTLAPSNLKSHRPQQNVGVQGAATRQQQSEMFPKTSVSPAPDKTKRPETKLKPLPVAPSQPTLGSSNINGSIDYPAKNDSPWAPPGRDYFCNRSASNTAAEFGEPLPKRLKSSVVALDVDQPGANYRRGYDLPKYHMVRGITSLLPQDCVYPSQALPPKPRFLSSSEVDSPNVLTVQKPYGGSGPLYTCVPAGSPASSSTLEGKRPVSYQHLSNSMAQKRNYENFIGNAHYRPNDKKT
Summary of the method: as §1

[12] = target: ZNF239 (UniProt Q16600)
Summary of the method: as §1

[13] = target: ZNF511 isoform 1 (UniProt Q8NB15)
ZNF511 isoform 1, sequence (Q8NB15 whole entry, looked up, canonical isoform): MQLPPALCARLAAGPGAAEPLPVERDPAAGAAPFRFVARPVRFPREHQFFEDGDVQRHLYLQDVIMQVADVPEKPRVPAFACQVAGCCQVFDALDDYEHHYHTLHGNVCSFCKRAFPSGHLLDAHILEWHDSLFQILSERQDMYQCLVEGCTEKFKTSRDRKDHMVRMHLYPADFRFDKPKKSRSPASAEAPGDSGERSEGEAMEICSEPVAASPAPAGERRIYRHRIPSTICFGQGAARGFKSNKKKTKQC
Summary of the method: as §1

[14] = target: ZNF579 (UniProt Q8NAF0)
Summary of the method: as §1

[15] = target: ZNF580 (UniProt Q9UK33)
Summary of the method: as §1

[16] = target: ZNF609 (UniProt O15014)
Summary of the method: as §1

[17] = target: ZNF622 (UniProt Q969S3)
ZNF622, sequence (Q969S3 whole entry, looked up): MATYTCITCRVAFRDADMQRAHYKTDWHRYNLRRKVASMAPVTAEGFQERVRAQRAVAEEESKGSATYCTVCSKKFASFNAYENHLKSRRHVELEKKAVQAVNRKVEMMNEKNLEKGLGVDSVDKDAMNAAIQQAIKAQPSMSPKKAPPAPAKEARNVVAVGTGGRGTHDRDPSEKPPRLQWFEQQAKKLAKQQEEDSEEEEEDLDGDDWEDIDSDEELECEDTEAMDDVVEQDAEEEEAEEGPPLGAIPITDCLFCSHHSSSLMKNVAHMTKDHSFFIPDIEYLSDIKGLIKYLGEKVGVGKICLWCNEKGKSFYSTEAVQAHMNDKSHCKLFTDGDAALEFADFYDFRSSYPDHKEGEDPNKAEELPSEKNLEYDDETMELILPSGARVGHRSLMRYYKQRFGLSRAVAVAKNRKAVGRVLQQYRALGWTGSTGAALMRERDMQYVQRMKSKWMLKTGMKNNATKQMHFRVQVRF
Summary of the method: as §1

[18] = target: ZRANB2 (UniProt O95218)
ZRANB2, sequence (O95218 whole entry, looked up): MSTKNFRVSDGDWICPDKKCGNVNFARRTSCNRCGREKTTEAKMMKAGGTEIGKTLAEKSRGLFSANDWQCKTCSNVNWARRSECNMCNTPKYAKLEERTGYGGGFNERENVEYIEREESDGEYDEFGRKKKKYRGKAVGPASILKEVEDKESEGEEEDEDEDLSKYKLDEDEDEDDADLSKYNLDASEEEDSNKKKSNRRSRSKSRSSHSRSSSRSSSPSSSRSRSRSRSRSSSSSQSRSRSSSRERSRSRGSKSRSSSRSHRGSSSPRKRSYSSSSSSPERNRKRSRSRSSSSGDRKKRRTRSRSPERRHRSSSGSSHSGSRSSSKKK
Summary of the method: as §1

[19] = target: ZNF277 (UniProt Q9NRM2)
ZNF277, sequence (Q9NRM2 whole entry, looked up): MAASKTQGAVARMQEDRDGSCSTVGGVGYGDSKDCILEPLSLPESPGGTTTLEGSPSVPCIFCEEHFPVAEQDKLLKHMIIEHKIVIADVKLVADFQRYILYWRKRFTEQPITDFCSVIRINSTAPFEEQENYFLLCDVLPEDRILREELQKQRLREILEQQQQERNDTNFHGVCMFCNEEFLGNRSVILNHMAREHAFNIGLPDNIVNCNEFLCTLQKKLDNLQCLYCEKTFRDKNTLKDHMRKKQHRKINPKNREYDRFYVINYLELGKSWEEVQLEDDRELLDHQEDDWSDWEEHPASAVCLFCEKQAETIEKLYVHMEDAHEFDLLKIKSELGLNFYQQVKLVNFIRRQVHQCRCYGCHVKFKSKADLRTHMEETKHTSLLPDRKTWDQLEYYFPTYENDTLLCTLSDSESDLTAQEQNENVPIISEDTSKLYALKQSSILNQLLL
Summary of the method: as §1

[20] = target: ZNF512 (UniProt Q96ME7)
Summary of the method: as §1

Measured: log2 fold change

CON(C)C(=O)N1N=C(c2cc(F)ccc2F)S[C@@]1(CCCN)c1ccccc1 [filanesib]
inactive: [1] 0.025 | [2] -0.006 | [3] 0.073 | [4] -0.111 | [5] 0.183 | [6] -0.001 | [7] -0.084 | [8] 0.067 | [9] 0.012 | [10] 0.024 | [11] -0.045 | [12] 0.051 | [13] 0.019 | [14] 0.181 | [15] 0.152 | [16] 0.049 | [17] -0.101 | [18] 0

C/C(=N\NC(=O)c1cccc(S(=O)(=O)N2CCOCC2)c1)c1cc(Cl)ccc1O
inactive: [2] 0.019 | [3] -0.018 | [4] -0.075 | [5] -0.069 | [6] 0.099 | [7] 0.001 | [8] -0.174 | [9] -0.004 | [10] 0.127 | [11] 0.074 | [12] 0.019 | [19] -0.031 | [20] -0.085 | [14] 0.147 | [16] -0.048 | [17] 0.015 | [18] -0.067
active: [13] -0.402

Cc1ccc(NC(=O)c2cccc(C(C)(C)C#N)c2)cc1Nc1ccc2ncn(C)c(=O)c2c1
inactive: [1] -0.027 | [2] -0.041 | [3] -0.064 | [4] 0.069 | [5] 0.017 | [6] 0.061 | [7] 0.209 | [8] -0.071 | [9] -0.092 | [10] -0.023 | [11] 0.075 | [12] -0.002 | [13] -0.026 | [14] 0.043 | [15] -0.174 | [16] -0.046 | [17] 0.048 | [18] 0.034

CN1CCN(CCOc2cc(OC3CCOCC3)c3c(Nc4c(Cl)ccc5c4OCO5)ncnc3c2)CC1 [saracatinib]
inactive: [1] 0.008 | [2] 0.013 | [3] 0.08 | [4] -0.035 | [5] 0.036 | [6] 0.016 | [7] 0.026 | [8] -0.024 | [9] 0.098 | [10] 0.094 | [11] -0.083 | [12] 0.052 | [19] -0.276 | [14] -0.025 | [15] 0.108 | [16] 0.047 | [17] -0.005 | [18] 0.044

c1cc(OCCN2CCCCC2)cc(-c2n[nH]c3ccc(-c4nnc[nH]4)cc23)c1
inactive: [2] 0.023 | [3] -0.063 | [4] -0.006 | [5] -0.161 | [6] 0.008 | [7] 0.035 | [8] -0.229 | [9] 0.029 | [10] -0.06 | [11] -0.096 | [19] -0.275 | [13] -0.043 | [14] 0.078 | [15] -0.083 | [16] -0.003 | [17] 0.092 | [18] 0.021

O=C1c2ccccc2-c2n[nH]c3cccc1c23
inactive: [2] -0.009 | [3] -0.055 | [4] -0.055 | [5] -0.004 | [6] -0.055 | [7] 0.018 | [8] 0.001 | [9] -0.093 | [10] -0.077 | [11] 0.03 | [12] 0.004 | [19] 0.065 | [13] 0.041 | [20] 0.161 | [14] 0.279 | [16] 0.002 | [17] 0.042 | [18] -0.059

CCn1cc(-c2ccnc3[nH]c(-c4cccc(CN(C)C)c4)cc23)c(-c2ccc(NC(=O)N(C)C)cc2)n1
inactive: [2] -0.16 | [3] -0.017 | [4] -0.009 | [5] 0.07 | [6] 0.032 | [7] 0.022 | [8] 0.141 | [9] 0.018 | [10] -0.102 | [11] 0.036 | [12] 0.095 | [19] 0.01 | [14] 0.091 | [15] 0.092 | [16] 0.097 | [17] -0.077 | [18] 0.022

O=C(CCCCCCNC(=O)c1cnc(N(c2ccccc2)c2ccccc2Cl)nc1)NO [citarinostat]
inactive: [2] 0.192 | [3] 0 | [4] -0.081 | [5] -0.053 | [6] 0.046 | [7] 0.085 | [8] -0.07 | [9] -0.033 | [10] 0.033 | [11] -0.004 | [19] 0.306 | [13] 0.054 | [14] -0.089 | [15] -0.013 | [16] 0.083 | [17] -0.011 | [18] -0.031

COc1cc(C(=O)O)ccc1NC(=O)[C@@H]1N[C@@H](CC(C)(C)C)[C@](C#N)(c2ccc(Cl)cc2F)[C@H]1c1cccc(Cl)c1F [idasanutlin]
inactive: [2] -0.188 | [3] 0.079 | [4] -0.096 | [5] 0.029 | [6] -0.026 | [7] 0.061 | [8] 0.085 | [9] 0 | [10] 0.07 | [11] -0.027 | [12] -0.031 | [19] -0.003 | [13] 0.128 | [20] 0.3 | [14] -0.116 | [16] 0.021 | [17] -0.031 | [18] 0.024

CN1CC[C@H](c2c(O)cc(O)c3c(=O)cc(-c4ccccc4Cl)oc23)[C@H](O)C1 [alvocidib]
inactive: [2] -0.131 | [3] 0.041 | [4] 0.028 | [5] 0.108 | [6] -0.038 | [7] 0.047 | [8] 0.016 | [9] 0.14 | [10] -0.125 | [11] -0.164 | [12] 0.226 | [19] 0.169 | [13] -0.143 | [20] -0.002 | [14] -0.034 | [16] 0.077 | [17] 0.085 | [18] 0.068

NC(=O)c1cnc(N[C@@H]2CCCC[C@@H]2N)nc1Nc1cccc(-n2nccn2)c1
inactive: [2] -0.001 | [3] 0.084 | [4] 0.089 | [5] -0.001 | [6] 0.054 | [7] 0.079 | [8] -0.123 | [9] 0.11 | [10] -0.106 | [11] -0.053 | [12] -0.092 | [19] 0.067 | [13] -0.066 | [20] -0.005 | [14] 0.067 | [16] 0.015 | [17] -0.002 | [18] 0.002

CC[C@@H]1C(=O)N(C)c2cnc(Nc3ccc(C(=O)NC4CCN(C)CC4)cc3OC)nc2N1C1CCCC1
inactive: [2] -0.032 | [3] 0.052 | [4] 0.058 | [5] 0.104 | [6] -0.027 | [7] 0.017 | [8] 0.202 | [9] 0.015 | [10] -0.018 | [11] 0.029 | [19] 0.328 | [13] -0.041 | [14] -0.017 | [15] 0.037 | [16] 0.047 | [17] 0.069 | [18] 0.022

C[C@@H](N)c1ccc(C(=O)Nc2ccnc3[nH]ccc23)cc1
inactive: [2] -0.055 | [3] -0.021 | [4] 0.031 | [5] 0.154 | [6] -0.006 | [7] -0.012 | [8] 0.016 | [9] 0.045 | [10] -0.118 | [11] -0.013 | [12] 0.022 | [19] 0.315 | [13] -0.105 | [20] 0.45 | [14] 0.102 | [16] 0.033 | [17] 0 | [18] -0.043

O=C1NC(=NCc2cccs2)S/C1=C\c1ccc2ncccc2c1
inactive: [2] -0.016 | [3] -0.015 | [4] 0.077 | [5] -0.007 | [6] 0.01 | [7] -0.063 | [8] 0.113 | [9] 0 | [10] -0.028 | [11] 0.007 | [12] 0.117 | [19] 0.019 | [13] 0.087 | [20] 0.102 | [14] -0.051 | [16] -0.025 | [17] 0.07 | [18] -0.059

O=C(CCCCCCC(=O)Nc1ccccc1)NO [vorinostat]
inactive: [2] 0.055 | [3] -0.047 | [4] 0.04 | [5] 0.013 | [6] -0.053 | [7] -0.019 | [8] -0.02 | [9] 0.073 | [10] 0.037 | [11] 0.056 | [12] 0.275 | [19] -0.022 | [14] -0.032 | [15] -0.064 | [16] -0.128 | [17] -0.049 | [18] -0.03

Cn1c2cc(S(C)=O)sc2c2cnn(Cc3cccc(N)c3)c(=O)c21 (stereo not drawn)
inactive: [1] 0.098 | [2] 0.019 | [3] 0.022 | [4] -0.003 | [5] 0.099 | [6] -0.031 | [7] -0.034 | [8] -0.014 | [9] -0.023 | [10] -0.003 | [11] 0.237 | [12] 0.34 | [19] 0.084 | [14] 0.008 | [15] 0.259 | [16] 0.021 | [17] -0.061 | [18] -0.006
